# Laboratory results taken from PubChem BioAssay (NCATS).
# Results filed as inconclusive are left out. A number with no mark means an inactive call. Activity calls are given as the source filed them. The call rests on the fitted dose curve; in most records, active means well fitted inhibition curve with a large enough effect; inconclusive means small, poorly fitted or top-dose-only effect; inactive means flat fitted curve, though single readings scatter.
# Molecular target: Phospholipid hydroperoxide glutathione peroxidase GPX4 (Homo sapiens) (UniProt P36969)
# Sequence (P36969 whole entry, looked up): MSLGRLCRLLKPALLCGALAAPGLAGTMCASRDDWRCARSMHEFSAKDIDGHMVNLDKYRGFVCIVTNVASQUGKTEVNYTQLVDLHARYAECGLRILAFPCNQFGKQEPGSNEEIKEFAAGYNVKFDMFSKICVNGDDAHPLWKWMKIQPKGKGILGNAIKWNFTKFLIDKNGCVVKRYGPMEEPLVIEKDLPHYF
# Test: Primary qHTS Assay for Inhibitors of Recombinant Selenoprotein Glutathione Peroxidase 4 (GPX4) (AID 1845192); further: nearly all actives have a fitted effect of over 65% in size
# Settings: recombinant GPX4, GR-coupled NADPH fluorescence, 15 min; series mostly up to 50 µM; activity change, negative = inhibition: at the top concentration
# From the text: Assay Provider: Elias S.J. Arner MD PhD.
# Department of Medical Biochemistry and Biophysics
# Karolinska Institutet, Solna, Stockholm, Sweden
# Selenoprotein glutathione peroxidases (GPX), like the ubiquitously expressed GPX1 and the ferroptosis modulator GPX4, enact their antioxidant activities by reducing hydroperoxides using glutathione. […] GPX1 and GPX4 inhibitors have thus shown promise as anti-cancer agents. Existing inhibitors are often promiscuous, or modulate GPX activity only indirectly, so novel direct inhibitors identified through screening against GPX1 and GPX4 could be valuable. Here, we developed optimized glutathione reductase (GR)-coupled GPX assays for the biochemical high-throughput screen (HTS) of almost 12,000 compounds with known mechanisms of action. Initial hits were triaged using a GR counter-screen, assessed for isoform specificity using a separate GPX2 assay, and were assessed for general selenocysteine-targeting activity using a thioredoxin reductase (TXNRD1) assay. With this suite of assays, we identified novel GPX1/GPX2- and GPX4-specific inhibitors and can here present a validated pipeline for future discovery research for selenoprotein-targeting agents.
# SEQUENCE No. (e.g., 1, 2, 3, etc.); […] (e.g., Cells, Incubation, Reagent, etc.); VALUE; DESCRIPTION.
# 1; Reagent 1; 3 uL; 333.33 nM GPx4 enzyme or no enzyme control in 1536-well, black, solid Greiner assay plate.
# 2; Compound; 25 nL; Kalypsis pin tool (Wako USA) equipped with a 1536-well pin head.
# 3; Incubation; 30 min; room temperature.
# 4; Reagent 2; 1 uL; 500 nM GR, 5 mM GSH, 2.5 mM NADPH solution
# 5; Reagent 3; 1 uL; 2.5 mM CHP in 50% EtOH.
# 6; Detection; Fluorescence; ViewLux microplate reader, excitation 340 nm and emission 450 nm.
# 7; Incubation; 15 min; room temperature.
# 8; Detection; Fluorescence; ViewLux microplate reader, excitation 340 nm and emission 450 nm.
# NOTES (numbers refer to Sequence numbers above)
# 1. 3 µL of 333.33 nM GPX4 and 0.016% BSA in assay buffer (50 mM Tris-HCl, 2 mM EDTA (pH 7.5), 150 mM NaCl) was added to columns 3-48 of 1536-well plates using a BioRAPTR Flying Reagent Dispenser (Let's Go Robotics (LGR), Carlsbad, CA). A no-enzyme control (0.01% BSA in TES assay buffer) was added to columns 1-2.
# 2. 25 nL, library and DMSO controls were added to each well with a pin tool (Kalypsys).
# 3. The assay plates were incubated for 30 minutes at room temperature.
# 4. 1 µL of master mix (500 nM glutathione reductase (GR), 5 mM reduced glutathione (GSH), 2.5 mM NADPH in assay buffer) was added.
# 5. 1 µL of cumene hydroperoxide (CHP) ([2.5 mM] in 50% EtOH) was then added within 5 minutes to initiate the reaction. Final concentrations were: 200 nM GPX4, 1 mM GSH, 0.5 mM CHP, 0.5 mM NADPH, 100 nM GR, 0.01% BSA.
# 6. Initial fluorescence readout (t=0) at 340/450 nm was measured using a ViewLux multimodal detector (PerkinElmer, Waltham, MA).
# 8. Endpoint fluorescence readout (t=15) at 340/450 nm was measured 15 min after room temperature incubation.
# On the % scale 0 is the no-effect control and ±100 the full control effect; potency means the concentration at half of the fitted maximal effect.
Structure (SMILES),outcome,"activity change, negative = inhibition",Potency
CC[C@H](C)/C=C(C)/C=C/C(=O)Cc1cc(O)c(C)c(O)c1C=O,inactive [at 27.8 µM],–,–
C=C1CC[C@@H]2[C@](C)(CC[C@H](O)[C@@]2(C)CCC=C(C)C)[C@@H]1Cc1c[nH]c2ccccc12,–,-27% [at 27.8 µM],–
O=C(/C=C/c1ccc(O)cc1)OC[C@]12O[C@H]1[C@@H](O)[C@@H]1C=CO[C@@H](O[C@@H]3O[C@H](CO)[C@@H](O)[C@H](O)[C@H]3O)[C@@H]12,inactive [at 27.8 µM],–,–
COC12CC3C(C(C)C1=CC(=O)O2)C(O)C(OC(C)=O)C1C(C)(C)C(OC(C)=O)CCC31C (stereo not given),–,-6.33% [at 27.8 µM],–
Cc1ccc(Sc2cncc3sc(C(N)=O)cc23)cc1,inactive,–,–
COc1cc(C2Oc3c(OC)cc(CCCO[C@@H]4O[C@H](CO)[C@@H](O)[C@H](O)[C@H]4O)cc3C2CO)ccc1O (stereo not given in full),inactive [at 27.8 µM],–,–
CC(C)(O)/C=C1/C(=O)C(C)(C)C(=O)C(C)(C)C1(O)O[C@@H]1O[C@H](COC(=O)c2cc(O)c(O)c(O)c2)[C@@H](O)[C@H](O)[C@H]1O (stereo not given in full),–,-9.07% [at 15.3 µM],–
CC1(C)CCC2(C(=O)OC3OC(COC4OC(CO)C(O)C(O)C4O)C(O)C(O)C3O)CCC3(C)C(=CCC4C5(C)CCC(O)C(C)(C(=O)O)C5CCC43C)C2C1O (stereo not given),–,-9.72% [at 15.3 µM],–
CC(C)CC(=O)n1cc(C(N)=O)c(=O)cc1C(O)c1ccccc1 (stereo not given),–,-10.5% [at 27.8 µM],–
COC(=O)CC1(O)C(=O)Nc2ccccc21 (stereo not given),–,-6.39%,–
CC(C)CNC(=O)/C=C/CCCCc1ccc2c(c1)OCO2,–,-6.04% [at 27.8 µM],–
CC1(C)CCCC2(C)C3=C(C(=O)OC3O)C(O)CC12 (stereo not given),inactive,–,–
CC(C)(C)NCC(O)COc1cccc2c1CCCC2=O (stereo not given),–,-1.02%,–
CC(=O)Oc1cc2c(s1)CCN([C@H](C(=O)C1CC1)c1ccccc1F)C2,–,-7.26%,–
CC1=C(/C=C/C(C)=C/C=C/C(C)=C/CO)C(C)(C)CCC1,–,–,17.8 µM (active)
C[C@@H]1O[C@@H](O[C@H]2[C@H](OC(=O)[C@]34CCC(C)(C)C[C@H]3C3=CCC5[C@@]6(C)C[C@H](O)[C@H](O[C@@H]7O[C@H](CO)[C@@H](O[C@@H]8O[C@H](CO)[C@@H](O)[C@H](O)[C@H]8O)[C@H](O)[C@H]7O)[C@@](C)(CO)C6[C@H](O)C[C@@]5(C)[C@]3(C)C[C@H]4O)OC[C@H](O)[C@@H]2O)[C@H](O)[C@H](O)[C@H]1O[C@@H]1OC[C@@H](O)[C@H](O[C@@H]2OC[C@](O)(CO)[C@H]2O)[C@H]1O (stereo not given in full),–,-11% [at 9.73 µM],–
CC1(CO)CC2C(O)C(=O)C3(CO)CC3(C)C2C1 (stereo not given),inactive,–,–
COc1cc(C(O)C(CO)Oc2ccc(CCCO[C@@H]3O[C@@H](C)[C@H](O)[C@@H](O)[C@H]3O)cc2OC)ccc1O (stereo not given in full),–,-3.68% [at 27.8 µM],–
C[C@@H]1O[C@@H](O[C@H]2[C@H](OC(C#N)c3ccc(O)cc3)O[C@H](CO)[C@@H](O)[C@@H]2O)[C@H](O)[C@H](O)[C@H]1O (stereo not given in full),inactive [at 27.8 µM],–,–
COC(=O)C1C(CC(C)=O)C=CC(O)C12Oc1cc(C)cc(O)c1C2=O (stereo not given),–,-9.07% [at 27.8 µM],–

Structure (SMILES),outcome,"activity change, negative = inhibition",Potency
CC1(C)CC[C@]2(C(=O)O[C@@H]3O[C@H](CO)[C@@H](O)[C@H](O)[C@H]3O)CC[C@]3(C)C(=CCC4[C@@]5(C)C[C@@H](O)[C@H](O)[C@@](C)(CO)C5CC[C@]43C)C2C1 (stereo not given in full),–,-4.9% [at 15.3 µM],–
CCC(CC)n1ccc2c(C(=O)NCc3c(C)cc(C)[nH]c3=O)cc(C#N)cc21,–,-14.8%,–
C[C@H]1CC[C@@]2(OC1)O[C@H]1CC3C4CC=C5C[C@H](O)C[C@@H](O[C@@H]6O[C@@H](C)[C@H](O)[C@@H](O)[C@H]6O[C@@H]6O[C@@H](C)[C@H](O)[C@@H](O)[C@H]6O)[C@]5(C)C4CC[C@]3(C)[C@H]1[C@@H]2C (stereo not given in full),–,-12.2% [at 15.3 µM],–
C=C1CC2C3(C)C(OC(C)=O)CC(=O)OC(C)(C)C3C(O)C(OC(C)=O)C2(C)C2C(=O)OC(C)C(=O)C12C (stereo not given),–,4.19% [at 27.8 µM],–
COC1=CC(=O)O[C@@H](/C=C/c2ccccc2)[C@@H]1O,–,1.6%,–
CC/C=C\C[C@H]1C(=O)C=C[C@@H]1CCCCCCCC(=O)O,–,-0.782%,–
CCCC1=CC2=C(CO1)C(=O)C(C)(OC(=O)c1c(C)cc(OC)cc1O)C(O)C2 (stereo not given),inactive [at 27.8 µM],–,–
C/C=C/C1=CC2=C(CO1)C(=O)[C@](C)(O)[C@H](OC(=O)c1c(O)cc(OC)c(O)c1C)C2,–,-5.45% [at 27.8 µM],–
COC(=O)[C@@H]1C2CC3c4[nH]c5ccccc5c4CCN3CC2CC[C@@H]1O (stereo not given in full),–,3.47%,–
COc1ccc(/C=C/C(=O)O[C@H]2[C@@H]3C=CO[C@@H](O[C@@H]4O[C@H](CO)[C@@H](O)[C@H](O)[C@H]4O)[C@@H]3[C@@]3(CO)O[C@@H]23)cc1O,inactive [at 27.8 µM],–,–
CC(C)(O)c1ccc2c(c1)C(O)CC1C(C)(C(=O)O)CCCC21C (stereo not given),–,-5.62% [at 27.8 µM],–
C[C@@H]1CCN(C(=O)CC#N)C[C@@H]1N(C)c1ncnc2[nH]ccc12,–,–,inactive
CN(C)C/C=C/C(=O)Nc1ccc(C(=O)Nc2cccc(Nc3ncc(Cl)c(-c4c[nH]c5ccccc45)n3)c2)cc1,–,–,inactive
c1nc(NC2CCCCCC2)c2cc(CNC[C@H]3CCCO3)sc2n1,–,1.77%,–
COC1CCCC/C(C)=C/C2C=C(C)C(C)C3C(CC(C)C)NC(=O)C23C(=O)C1 (stereo not given),–,-20.6% [at 27.8 µM],–
COc1cc(/C=C/C(=O)O[C@H]2[C@H](OC(=O)/C=C/c3cc(OC)c(O)c(OC)c3)O[C@H](CO[C@@H]3O[C@H](CO)[C@@H](O)[C@H](O)[C@H]3O)[C@@H](O)[C@@H]2O)ccc1O,–,-19.5% [at 15.3 µM],–
C=C[C@H]1[C@H](O[C@@H]2O[C@H](CO)[C@@H](O)[C@H](O)[C@H]2O)OC=C(C(=O)OC)[C@H]1C[C@@H]1N[C@H](C(=O)O)Cc2c1[nH]c1ccccc21,–,-2.74% [at 27.8 µM],–
C=CC(C)(C)C1(CC2NC(=O)C3CCCN3C2=O)C(=O)Nc2cc3c(cc21)C=CC(C)(C)O3 (stereo not given),–,-10.1% [at 27.8 µM],–
O=C(O[C@H]1[C@@H]2C=CO[C@@H](O[C@@H]3O[C@H](CO)[C@@H](O)[C@H](O)[C@H]3O)[C@@H]2[C@@]2(CO)O[C@@H]12)c1ccc(O)c(O)c1,–,-4.57% [at 27.8 µM],–
O=C(O)c1cc(O[C@@H]2O[C@H](CO[C@@H]3OC[C@@H](O)[C@H](O)[C@H]3O)[C@@H](O)[C@H](O)[C@H]2O)c2ccccc2c1O,–,-1.19% [at 27.8 µM],–
